Values joined by “and” are separate entries in the source; they are usually repeats but may differ in a detail not shown here. Equal values may be shown once. The panel holds about 79,000 compounds, 15% with a hit somewhere; the sample as a whole holds those more often. Values without a mark were called inactive. Active and inactive are the calls of the source. No stated cut-off is given here; in the data, active means growth inhibition above about 70%; inactive means the rest.

The nature of this assay: NCI Yeast Anticancer Drug Screen. Data for the rad50 strain (AID 155).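 Further: 0% = growth of vehicle-only cultures of the same strain.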 Conditions: S. cerevisiae rad50 strain growth inhibition, active compounds read high. The procedure:
Growth inhibition of yeast strains with defined genetic alterations is measured as a screen for potential anti-cancer activity. Selected strains with alterations in DNA damage repair or cell cycle control were exposed to compounds and growth inhibition was measured relative to vehicle treated controls. The strain used in this assay is rad50

The mark [1] stands for this setting: at 5.0 µM (retest, dose inferred, filed as 0.5).
[2] abbreviates: at 50.0 µM (retest, dose inferred, filed as 5.0).

In the case of `O=[N+]([O-])c1cc(-c2ccccc2)c(O)c([N+](=O)[O-])c1`, the growth inhibition reads like this: under setting [1], 31%; under setting [2], 78% (active); (at 50.0 µM) 93.8% (active).

On to `Oc1ccc(Cc2ccc(Cl)cc2)c(O)c1`, for which the growth inhibition by setting is: under setting [1], 3%; under setting [2], 98% (active).

As for `OC(c1cc(-c2ccc(C(F)(F)F)cc2)nc(C(F)(F)F)c1)C1CCCCN1` (stereo unspecified), the growth inhibition under setting [1] was 23%, the growth inhibition under setting [2] is 39% and the growth inhibition (at 50.0 µM) was 56.1%.

Take `O=C1C=Cc2ccccc2/C1=C/c1nc(-c2ccccc2)oc1O`: the growth inhibition by setting is: under setting [1], -2%; under setting [2], 97% (active); (at 50.0 µM) 89.5% (active).

As to `COc1cc(/C=C2\SC(=S)N(/C=C/c3nc4ccccc4[nH]c3=O)C2=O)cc(OC)c1OC`, the growth inhibition is -9% under setting [1], 57% under setting [2] and 8.55% (at 50.0 µM).

Consider `CC1OC(OC2C(OC3CCC4(C)C(CCC5(C)C4CC=C4C6CC(C)(C)CCC6(C(=O)O)CCC45C)C3(C)CO)OCC(O)C2O)C(O)C(O)C1O` (stereo unspecified), for which the growth inhibition under setting [1] was 94% (active), the growth inhibition under setting [2] is 99% (active) and the growth inhibition (at 50.0 µM) was 89.5% (active).

Regarding `OC(CSc1ccccc1)CN1CCN(c2ccc(Cl)cc2)CC1` (stereo unspecified), the growth inhibition is 8% under setting [1], 73% (active) under setting [2] and 84.2% (active) (at 50.0 µM).

With `c1ccc(C2NCCNC2c2ccccc2)cc1` (stereo unspecified), the growth inhibition by setting is: under setting [1], 1%; under setting [2], -5%; (at 50.0 µM) 2.15%.

On to `On1c(-c2ccccc2)nc2ccccc2c1=S`, for which the growth inhibition by setting is: under setting [1], 32%; under setting [2], 39%; (at 50.0 µM) 86.5% (active).

Take `C=c1c2ccccc2oc2nc3[nH]c(N)c(C#N)c(N)c3c(=N)c12`: the growth inhibition was 16% under setting [1], 82% (active) under setting [2] and 74% (active) (at 50.0 µM).

In the case of `O=C(CCl)N(c1ccccc1)c1ccccc1`, the growth inhibition under setting [1] is 5%, the growth inhibition under setting [2] was 59% and the growth inhibition (at 50.0 µM) was 89.7% (active).

Take `Cc1cccc2c(N)c3ccccc3nc12`: the growth inhibition under setting [1] is 12%, the growth inhibition under setting [2] is 57% and the growth inhibition (at 50.0 µM) was 87.7% (active).

`C=COC(=O)c1ccccc1C(=O)OCCCC`: the growth inhibition by setting is: under setting [1], 8%; under setting [2], 22%.

In the case of `COc1ccc(C(O)C(NCCO)c2ccc(OC)cc2)cc1` (stereo unspecified), the growth inhibition (at 50.0 µM) is 8.85% and -3.55%.

For `O=c1[nH]c(=O)n(C2OC(CO)C(O)C2O)c2nccnc12` (stereo unspecified), the growth inhibition (at 50.0 µM) was 10.5% and 5.1%.

Turning to `NC(C(=O)O)C(O)C(=O)O` (stereo unspecified), the growth inhibition (at 50.0 µM) was -14% and 2.7%.

Regarding `CN(C)CC1CCCC(CN2CCCCC2)C1=O` (stereo unspecified), the growth inhibition (at 50.0 µM) was -13.3% and -7.95%.

The record behind these values is PubChem BioAssay (NCI).
